About 1,000 (1.4%) of roughly 69,000 compounds showed an effect of 50% or more. This is one part of a sample in which strong results are shown more often than they occur.

The test system of the experiment is Leishmania donovani. The experiment is described as follows: Leishmania intramacrophage assay. Also on record: scale not given: in the data most compounds retested in dose-response had high values. It is filed as functional, organism-based.

`COc1ccccc1CC(C)CC(=O)NC(C)C` (stereo unspecified): for the setting “30.3 µM, […]”, the “Percent Effect” value is on record as 59.88%. As to `COc1ccccc1CC(C)CC(=O)NS(=O)(=O)C(C)C` (stereo unspecified), the “Percent Effect” value (30.3 µM, […]) came out at 63.27%. Turning to `COc1ccccc1CC(=O)NS(C)(=O)=O`, the “Percent Effect” value (30 µM, 30.03 µM) is listed as 11.96%. With `Cc1cc(NC(=O)NCC(c2ccccc2)N2CCOCC2)n(C)n1` (stereo unspecified), where the note is “30 µM”, the “Percent Effect” value is listed as 18.5%.

As to `C1CC(CN2CCO[C@H]3[C@H](OCC4CC4)CC[C@@H]32)CCO1.O=C(O)C(F)(F)F`, the “Percent Effect” value (30 µM, 30.03 µM) was 5.211%. For `Cc1ccc(NC(=O)CC2Cn3ncnc3NC2=O)cc1C` (stereo unspecified), the “Percent Effect” value (30.3 µM, […]) came out at 22.77%. Regarding `CN1CCOCC12CCN(c1ccc(C#N)cc1)CC2.O=C(O)C(F)(F)F`, where the note is “30.3 µM, […]”, the “Percent Effect” value was found to be 14.66%. Regarding `COc1ccc(C2CCCN2C(=O)c2csc(NC(C)=O)n2)cc1` (stereo unspecified), where the note is “30 µM, 30.03 µM”, the “Percent Effect” value was found to be 22.16%. With `Cc1cc(C(=O)NCCc2nc3c(s2)CCCC3)n(C)n1`, the “Percent Effect” value (30.3 µM, […]) was found to be 29.87%. As to `O=C1CCc2cc(-c3csc(CCN4CCOC4=O)n3)c(F)cc2N1`, the “Percent Effect” value (30.3 µM, […]) was -11.05%.

Regarding `CC(C)c1nc(C2CCCN(C(=O)c3ccc4c(c3)COC4)C2)no1` (stereo unspecified), the “Percent Effect” value (30 µM) stood at 33.04%. On to `CC(C)C(=O)N1CCC12CCCN(C(=O)c1ccccc1)C2` (stereo unspecified), for which, under “30.3 µM, […]”, the “Percent Effect” value was determined as 9.102%. On the same count and under the same terms, the figure for `Cc1occc1CNC(=O)C1(C)CCCN1C(=O)c1ccccc1` (stereo unspecified) is -78.28%; for `Cc1occc1CNC(=O)C1(C)CCCN(C(=O)c2ccccc2)C1` (stereo unspecified) it is 52.94%; for `Cc1cc(CNS(=O)(=O)CCCC#N)ccc1N(C)C` it is 31.94%.

For the molecule `CCOc1ncnc2c1CCN(Cc1csc(C)n1)CC2.O=C(O)C(F)(F)F`, the “Percent Effect” value (30.3 µM, […]) was 25.55%. On the same count and under the same terms, the figure for `CCOc1cc2c(cc1CNC(Cc1cccs1)c1nccs1)OCO2.Cl` (stereo unspecified) is 32.16%.

As to `Cc1nccc(-c2ccccc2)c1C(=O)N1CCC2(CCCO2)CC1`, the “Percent Effect” value (30.3 µM, […]) is on record as -0.7591%. With `Cc1[nH]c(-c2ccccc2)nc1C(=O)N1CCC2(CCCO2)CC1`, for the setting “30.3 µM, […]”, the “Percent Effect” value is 62.09%. For the molecule `Cc1[nH]c(-c2ccccc2)nc1C(=O)N1CCC(O)(CO)CC1`, where the note is “30.3 µM, […]”, the “Percent Effect” value is given as 20.13%.

Consider `CS(=O)(=O)Cc1cccc(C(=O)N2CCCC(n3cccn3)C2)c1` (stereo unspecified), for which the “Percent Effect” value (30 µM, 30.03 µM) is -5.751%. Regarding `CCc1ccc(C(=O)N2CCC(c3nncn3CC)CC2)o1`, the “Percent Effect” value (30.3 µM, […]) is -10.9%. On the same count and under the same terms, in the case of `COc1cc(CNC(=O)c2csc(Br)c2)ccn1` it was 18.58%. On the same count and under the same terms, the figure for `Cc1cc(CN(CC(N)=O)CC(C)C)on1` is 34.94%.

For `Cc1cc(CN(CC(N)=O)CC(C)C)no1`, the “Percent Effect” value (30.3 µM, […]) is listed as 34.93%. For the molecule `Cc1ccc(-c2cc(CN(CC(N)=O)CC(C)C)on2)cc1`, the “Percent Effect” value (30.3 µM, […]) was determined as 57.13%. `CN(C)C(=O)CO[C@H]1CN(Cc2ccc3c(c2)OCO3)[C@@H]2COC[C@H]12.O=C(O)C(F)(F)F`: the “Percent Effect” value (30.3 µM, […]) is recorded as 10.2%. On the same count and under the same terms, in the case of `O=C(O)Cc1cccc(-n2ccnc2-c2ccc(Cl)s2)c1` it was -13.71%. For `CC(NC(=O)NCCCO)c1ccc2c(c1)NC(=O)CO2` (stereo unspecified), under “30 µM”, the “Percent Effect” value is listed as 9.165%. `CC(NC(=O)C1CCN(C(=O)C2CC2)CC1)c1nncn1C(C)C` (stereo unspecified): for the setting “30.3 µM, […]”, the “Percent Effect” value was determined as 27.99%. With `CC(NC(=O)C1CCN(C(C)C)CC1)c1nncn1C1CCCC1` (stereo unspecified), the “Percent Effect” value (30.3 µM, […]) was 38.57%.

In the case of `CC(NC(=O)C1CCCC1)c1nncn1C(C)C` (stereo unspecified), the “Percent Effect” value (30.3 µM, […]) is reported as 53.36%. Same read-out and setting: the figure for `Cc1ccc(CN2CCOC3(CCCN(c4cccc(F)c4)C3)C2)o1.O=C(O)C(F)(F)F.O=C(O)C(F)(F)F` (stereo unspecified) is 23.02%. Same read-out and setting: the figure for `O=C(NCCCOC1CCCCC1)C1NCCc2[nH]cnc21` (stereo unspecified) is 6.477%. Same read-out and setting: the figure for `COC(=O)NCC(=O)N1CCC(c2cc3ccccc3[nH]2)CC1` is 11.64%. As for `N#CCCCS(=O)(=O)NC1(c2cccc(Cl)c2)CC1`, the “Percent Effect” value (30.3 µM, […]) is listed as 17.77%. On the same count and under the same terms, the figure for `CCS(=O)(=O)N1CCc2ccc(NC(=O)Nc3cccc(F)c3)cc21` is 17.8%. As for `CCS(=O)(=O)N1CCc2ccc(NC(=O)Nc3cccc(SC)c3)cc21`, the “Percent Effect” value (30 µM, 30.03 µM) is 59.71%.

Turning to `CCS(=O)(=O)N1CCc2ccc(NC(=O)Nc3ccccc3)cc21`, the “Percent Effect” value (30.3 µM, […]) stood at 14.09%. Consider `CC(=O)N(Cc1ncc(C(C)C)o1)C1CCN(Cc2cc(C)no2)C1` (stereo unspecified), for which the “Percent Effect” value (30 µM) was determined as 25.52%. `O=C1CN(C(=O)C2CN(c3ccccc3)CCO2)CCN1` (stereo unspecified): the “Percent Effect” value (30.3 µM, […]) was 40.28%.

For `CC(C)n1c(=O)c2ccccc2n(CCN(C)C)c1=O.Cl`, the “Percent Effect” value (30.3 µM, […]) stood at 50.24%.

Consider `O=C(NCCCN1CCCCC1)c1n[nH]c(=O)c2ccccc12`, for which, for the setting “30.3 µM, […]”, the “Percent Effect” value worked out at 20.29%. With `O=C(NCCN1CCCCCC1)c1n[nH]c(=O)c2ccccc12`, the “Percent Effect” value (30.3 µM, […]) is -32.33%. With `CC(C)n1c(=O)c2ccccc2n(CCN2CCCCC2)c1=O`, the “Percent Effect” value (30.3 µM, […]) came to 52.87%. For `CN(C)CCn1c(=O)n(C)c(=O)c2ccccc21.Cl`, under “30.3 µM, […]”, the “Percent Effect” value is on record as -33.87%.

As for `CC(C)n1c(=O)c2ccccc2n(CCCN(C)C)c1=O.Cl`, the “Percent Effect” value (30.3 µM, […]) was -9.627%. As for `CCOCCn1nnc(C2(NC(=O)c3ccccc3)CCCC2)n1`, the “Percent Effect” value (30 µM, 30.03 µM) is on record as 1.124%. For the molecule `Cc1ccc(OC2(C(=O)N(C)Cc3ccoc3)CCNCC2)cc1`, the “Percent Effect” value (30.3 µM, […]) was found to be 83.11%. On the same count and under the same terms, the figure for `CN(Cc1ccncn1)C(=O)C1(Oc2ccc(Cl)cc2)CCNCC1` is 12.34%; for `CN(Cc1ccoc1)C(=O)C1(Oc2ccc(Cl)cc2)CCNCC1` it is -16.66%.

Source of the values: ChEMBL document CHEMBL3988442, “University of Dundee, Small-Polar-MMV Screening Library” (2021).
